The text below walks through data of PubChem BioAssay (Tox21).

Assay [1] addresses Progesterone receptor (Homo sapiens) (UniProt P06401). Nature of the assay: qHTS assay to identify small molecule agonists of the progesterone receptor (PR) signaling pathway (AID 1346784; calls by dose curve; note: nearly all actives have a fitted effect of over 30% in size). Summed up:
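Agonist qHTS: compounds pinned onto 3,000 PR-UAS-bla HEK 293T cells per well in charcoal-stripped serum medium, 16hr at 37C, then beta-lactamase activity measured by LiveBLAzer FRET fluorescence after 2 hours at room temperature.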
Background: In qHTS, concentration-response curves come from the screen itself.

The target is the same in assay [2]. Kind of assay: qHTS assay to identify small molecule antagonists of the progesterone receptor (PR) signaling pathway (AID 1346795; active = well fitted inhibition curve with a large enough effect in the signal ratio in the repeat runs, not every such curve was filed as active; the % refers to the signal ratio). Put shortly: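 Antagonist mode with agonist R5020 at 1 nM final and 16 hr incubation at 37C. Reporter was beta-lactamase driven by UAS in HEK293T (PR-UAS-bla), 2% charcoal-stripped serum; signal from LiveBLAzer FRET substrate, 2 hr at room temperature.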

A short description of assay [3]: qHTS assay to identify small molecule antagonists of the progesterone receptor (PR) signaling pathway - cell viability counter screen (AID 1346798). Note: series mostly up to about 92 µM; nearly all actives have a fitted effect of over 50% in size. Summed up: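 Cytotoxicity read as CellTiter-Glo luminescence (30 min, room temperature) in the same wells as the beta-lactamase readout. HEK293T PR-UAS-bla cells in charcoal-stripped 2% FBS received compound and R5020, then 16 h at 37C, 5% CO2.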

Assay [4] can be described thus: qHTS assay to identify small molecule agonists of the progesterone receptor (PR) signaling pathway - cell viability counter screen (AID 1346799; calls by dose curve; note: nearly all actives have a fitted effect of over 45% in size). Put shortly: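 Cytotoxicity measured by CellTiter-Glo luminescence (30 min, RT) in the same wells as the PR beta-lactamase agonist read. Those HEK293T cells had 16 h compound treatment at 37 C in 2% charcoal-stripped FBS medium.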

Assay [5] is described as follows: qHTS assay to identify small molecule antagonists of the TGF-beta/Smad signaling pathway - cell viability counter screen (AID 1346824). Note: nearly all actives have a fitted effect of over 50% in size. Summed up: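 Cytotoxicity counter-screen run in the same wells as the beta-lactamase Smad reporter read: CellTiter-Glo luminescence after 30 min at room temperature. HEK 293T SBE-bla cells had 5 hr compound exposure at 37 C with TGF-beta1 (0.25 ng/mL stock).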

The nature of assay [6]: qHTS assay to identify small molecule agonists of the TGF-beta/Smad signaling pathway - cell viability counter screen (AID 1346829). Note: top concentration of the series differs between compounds; nearly all actives have a fitted effect of over 45% in size. Summed up:
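After overnight seating at 37 C and 5% CO2, reporter cells got compounds for 5 hr and FRET substrate for 2 hr; cell viability then came from CellTiter-Glo luminescence.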

Assay [7] can be described thus: qHTS assay to identify small molecule agonists of the TGF-beta/Smad signaling pathway (AID 1346859; active = well fitted activation curve with a large enough effect in the signal ratio in the repeat runs, not every such curve was filed as active; the % refers to the signal ratio; note: series mostly up to about 77 µM). Put shortly: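 Fluorescence (ex 405 nm; em 460 and 530 nm) was read 2 h after LiveBLAzer FRET substrate at RT. The preceding compound treatment of overnight-plated SBE-bla HEK293T cells lasted 5 h at 37 C.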
Assay [8] addresses Thyrotropin-releasing hormone receptor (Homo sapiens) (UniProt P34981). Kind of assay: qHTS assay to identify small molecule antagonists of the thyrotropin-releasing hormone receptor (TRHR) signaling pathway (AID 1346877; active = well fitted inhibition curve with a large enough effect in the repeat runs, not every such curve was filed as active; note: series mostly up to about 51 µM). Put shortly:
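Intracellular calcium fluorescence, read kinetically every second over 3 min, reports TRH-evoked signalling in HEK293 cells carrying TRHR. Test compounds were added 5 min ahead of a 1 nM TRH challenge.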

For assay [9] the target is unchanged. Nature of the assay: qHTS assay to identify small molecule agonists of the thyrotropin-releasing hormone receptor (TRHR) signaling pathway (AID 1346891; calls by dose curve; note: series mostly up to about 58 µM). Summed up: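 Agonist-mode intracellular calcium readout: kinetic fluorescence over 3 min at 1 s intervals after compound addition to TRHR-HEK293 cells (18 h seeded, 2 h dye-loaded at 37 C). Fifteen concentrations, triplicates.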

Assay [10] in a line: Human pregnane X receptor (PXR) small molecule agonists, qHTS cell viability counter screen (AID 1346977). Note: nearly all actives have a fitted effect of over 50% in size. Note: potency is the fitted concentration of half-maximal effect. Summed up: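 Same-well viability read: CellTiter-Fluor added after 23 hr compound exposure, fluorescence measured 1 hr later. Cells were PXR-Luc HepG2 seeded at 2,000/well in 5% charcoal-stripped FBS medium, rested 5 hr before dosing at 37 C.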
Assay [11] in a line: Caspase-3/7 induction in HepG2 cells by small molecules, qHTS assay (AID 1346978). Note: nearly all actives have a fitted effect of over 15% in size. Summed up:
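Caspase-3/7 induction was measured by Caspase-Glo 3/7 luminescence (30 min, room temperature) after a 17 hr compound exposure of wild-type HepG2 cells seeded at 2,000 per well and pre-incubated 5 hr.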

Assay [12] in a line: Caspase-3/7 induction in CHO-K1 cells by small molecules, qHTS cell viability counter screen (AID 1346979). Note: nearly all actives have a fitted effect of over 35% in size. Put shortly: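 Cytotoxicity counter screen: CellTiter-Fluor added to compound-treated wild-type CHO-K1 cells at 16 h (37C, 5% CO2), fluorescence measured 1 h later; same wells as caspase-3/7 measurement.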
Assay [13] is described as follows: Caspase-3/7 induction in CHO-K1 cells by small molecules, qHTS assay (AID 1346980). Note: nearly all actives have a fitted effect of over 15% in size. Put shortly: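 Luminescent Caspase-Glo 3/7 read (30min, room temperature) quantified apoptosis induction. Cells were wild-type CHO-K1, treated with compound for 17hr at 37 C and 5% CO2.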
The nature of assay [14]: Caspase-3/7 induction in HepG2 cells by small molecules, qHTS cell viability counter screen (AID 1346981). Note: series mostly up to about 92 µM; nearly all actives have a fitted effect of over 30% in size. Summed up: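 HepG2, WT, 2,000 cells/well; 5 hr pre-incubation 37 C/5% CO2; compound pin-transferred from DMSO; 16 hr exposure; CellTiter-Fluor, 1 hr; fluorescence read.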
Assay [15] addresses Cytochrome P450 2C19 (Homo sapiens) (UniProt P33261). Nature of the assay: Cytochrome P450 Family 2 Subfamily C Member 19 (CYP2C19) small molecule antagonists: luciferase reporter qHTS assay (AID 1671197). For activity change, negative = inhibition: series mostly up to about 120 µM. Note: nearly all actives have a fitted effect of over 65% in size. Note: potency is the fitted concentration of half-maximal effect. Summed up:
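Inhibition of CYP2C19 was scored from loss of luminescence in a P450-Glo proluciferin substrate assay, NADPH-started and run 1 h at 37C, with ketoconazole as positive control.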

The target of assay [16] is Nuclear receptor subfamily 1 group I member 2 (Homo sapiens) (UniProt O75469). Kind of assay: Human pregnane X receptor (PXR) small molecule agonists, qHTS assay (AID 1346982). Note: nearly all actives have a fitted effect of over 35% in size. Note: potency is the fitted concentration of half-maximal effect. Summed up:
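Luciferase signal from ONE-Glo (30 min, room temperature) measured activation of hPXR-driven CYP3A4 reporter expression in PXR-Luc HepG2 cells treated with compounds for 24 hr at 37 C.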

In assay [17] the target is Cytochrome P450 2D6 (Homo sapiens) (UniProt P10635). Kind of assay: Cytochrome P450 Family 2 Subfamily D Member 6 (CYP2D6) small molecule antagonists: luciferase reporter qHTS assay (AID 1671196). For activity change, negative = inhibition: series mostly up to about 120 µM. Note: nearly all actives have a fitted effect of over 50% in size. Note: potency is the fitted concentration of half-maximal effect. Put shortly:
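Read-out is luminescence from luciferin formed by CYP2D6 turnover of a proluciferin substrate, recorded as relative luminescence units. Reactions ran 1 h at room temperature after NADPH regeneration solution was added.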
A general note: A reporter such as luciferase makes a cellular process visible.

In assay [18] the target is Nuclear receptor subfamily 1 group I member 2 (Rattus norvegicus) (UniProt Q9R1A7). Kind of assay: Rat pregnane X receptor (rPXR) activation by small molecules, qHTS assay (AID 1346983). Note: nearly all actives have a fitted effect of over 20% in size. The following applies: rPXR luciferase reporter cells, One-Glo luminescence, 24 h; stronger effect = higher value. Summed up: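 Luminescent readout (One-Glo luciferase, 30 min room temperature) followed 24 hr compound treatment at 37 C of rPXR cells plated 2,000 per well and preincubated 5hr; qHTS format with compounds delivered in DMSO.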
Nuclear receptor subfamily 1 group I member 2 (Rattus norvegicus), sequence (Q9R1A7 whole entry, looked up): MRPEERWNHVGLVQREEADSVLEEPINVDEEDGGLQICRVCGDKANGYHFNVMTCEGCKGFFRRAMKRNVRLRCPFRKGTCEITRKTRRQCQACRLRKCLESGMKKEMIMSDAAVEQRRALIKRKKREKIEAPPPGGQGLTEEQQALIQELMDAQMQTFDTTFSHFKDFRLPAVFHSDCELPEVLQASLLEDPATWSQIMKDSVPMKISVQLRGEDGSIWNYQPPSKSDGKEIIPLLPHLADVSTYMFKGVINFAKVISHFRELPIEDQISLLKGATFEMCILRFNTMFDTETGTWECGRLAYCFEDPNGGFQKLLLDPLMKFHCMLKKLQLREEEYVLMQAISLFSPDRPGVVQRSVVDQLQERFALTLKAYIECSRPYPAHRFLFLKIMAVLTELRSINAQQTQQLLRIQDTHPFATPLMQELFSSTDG

Assay [19] concerns the target Nuclear receptor subfamily 1 group I member 2 (Homo sapiens) (UniProt O75469). Nature of the assay: Human pregnane X receptor (PXR) activation by small molecules, qHTS assay (AID 1346985). Note: nearly all actives have a fitted effect of over 40% in size. Summed up: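 DPX-2 cells (HepG2 co-transfected with a PXR response element and a CYP3A4-promoter luciferase construct) were seeded at 2,000 per well, rested 5 hr at 37C, then exposed to DMSO-dissolved compounds for 24 hr. Activation was read as luciferase luminescence.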

SMILES strings stand for the structures. Where “and” joins values, the source holds several entries; their conditions need not be identical. Equal entries are not always repeated. Records with an inconclusive call do not appear. Some compounds were tested as several samples or in several runs, with calls that do not always agree. Calls of active or inactive are those of the source. Unless noted, calls come from the whole dose curve; as a rule, active = well fitted curve in the direction sought with a large enough effect in the repeat runs; inconclusive = weak or mixed curves; inactive = no such curve, though single readings can be large; an effect the other way counts as inactive or inconclusive.
% is set by controls: 0 for no effect and ±100 for the full control effect.

Cytochrome P450 2D6 (Homo sapiens), sequence (P10635 whole entry, looked up): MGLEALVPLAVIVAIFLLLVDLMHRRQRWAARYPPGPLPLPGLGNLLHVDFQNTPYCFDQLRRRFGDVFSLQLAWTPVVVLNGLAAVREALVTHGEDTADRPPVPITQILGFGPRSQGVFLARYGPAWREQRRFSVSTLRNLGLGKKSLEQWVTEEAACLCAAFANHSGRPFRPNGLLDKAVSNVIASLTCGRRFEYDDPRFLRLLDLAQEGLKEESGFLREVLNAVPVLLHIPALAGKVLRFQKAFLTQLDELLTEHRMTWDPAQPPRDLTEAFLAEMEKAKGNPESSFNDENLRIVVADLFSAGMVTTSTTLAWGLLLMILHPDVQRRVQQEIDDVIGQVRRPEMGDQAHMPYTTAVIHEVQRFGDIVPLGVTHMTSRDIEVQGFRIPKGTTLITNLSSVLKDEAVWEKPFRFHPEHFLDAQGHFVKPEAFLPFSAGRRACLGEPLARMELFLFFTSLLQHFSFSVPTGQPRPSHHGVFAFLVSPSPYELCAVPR
Cytochrome P450 2C19 (Homo sapiens), sequence (P33261 whole entry, looked up): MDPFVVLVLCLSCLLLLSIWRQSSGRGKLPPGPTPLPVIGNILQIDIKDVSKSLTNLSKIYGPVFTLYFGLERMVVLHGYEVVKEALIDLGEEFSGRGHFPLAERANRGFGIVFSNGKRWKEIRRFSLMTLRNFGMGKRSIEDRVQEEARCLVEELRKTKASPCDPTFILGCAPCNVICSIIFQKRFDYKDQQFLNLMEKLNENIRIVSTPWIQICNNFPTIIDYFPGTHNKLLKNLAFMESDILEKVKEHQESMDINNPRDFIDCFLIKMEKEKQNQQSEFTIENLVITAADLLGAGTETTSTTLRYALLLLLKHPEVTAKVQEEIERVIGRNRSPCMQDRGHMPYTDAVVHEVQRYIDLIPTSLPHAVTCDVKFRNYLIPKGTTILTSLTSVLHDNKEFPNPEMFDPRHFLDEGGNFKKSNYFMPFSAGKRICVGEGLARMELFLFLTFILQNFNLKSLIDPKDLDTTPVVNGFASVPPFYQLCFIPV
Thyrotropin-releasing hormone receptor (Homo sapiens), sequence (P34981 whole entry, looked up): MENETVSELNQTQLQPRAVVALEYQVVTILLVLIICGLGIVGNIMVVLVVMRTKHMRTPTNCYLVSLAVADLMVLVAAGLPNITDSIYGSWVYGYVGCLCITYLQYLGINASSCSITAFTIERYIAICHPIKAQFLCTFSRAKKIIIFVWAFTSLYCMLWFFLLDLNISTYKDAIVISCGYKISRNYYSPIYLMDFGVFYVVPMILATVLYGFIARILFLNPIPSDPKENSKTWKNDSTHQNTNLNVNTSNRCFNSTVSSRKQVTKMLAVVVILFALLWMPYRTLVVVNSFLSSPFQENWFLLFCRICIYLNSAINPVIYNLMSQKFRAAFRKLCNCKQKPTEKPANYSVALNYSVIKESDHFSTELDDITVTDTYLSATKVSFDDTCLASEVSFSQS
Progesterone receptor (Homo sapiens), sequence (P06401 whole entry, looked up): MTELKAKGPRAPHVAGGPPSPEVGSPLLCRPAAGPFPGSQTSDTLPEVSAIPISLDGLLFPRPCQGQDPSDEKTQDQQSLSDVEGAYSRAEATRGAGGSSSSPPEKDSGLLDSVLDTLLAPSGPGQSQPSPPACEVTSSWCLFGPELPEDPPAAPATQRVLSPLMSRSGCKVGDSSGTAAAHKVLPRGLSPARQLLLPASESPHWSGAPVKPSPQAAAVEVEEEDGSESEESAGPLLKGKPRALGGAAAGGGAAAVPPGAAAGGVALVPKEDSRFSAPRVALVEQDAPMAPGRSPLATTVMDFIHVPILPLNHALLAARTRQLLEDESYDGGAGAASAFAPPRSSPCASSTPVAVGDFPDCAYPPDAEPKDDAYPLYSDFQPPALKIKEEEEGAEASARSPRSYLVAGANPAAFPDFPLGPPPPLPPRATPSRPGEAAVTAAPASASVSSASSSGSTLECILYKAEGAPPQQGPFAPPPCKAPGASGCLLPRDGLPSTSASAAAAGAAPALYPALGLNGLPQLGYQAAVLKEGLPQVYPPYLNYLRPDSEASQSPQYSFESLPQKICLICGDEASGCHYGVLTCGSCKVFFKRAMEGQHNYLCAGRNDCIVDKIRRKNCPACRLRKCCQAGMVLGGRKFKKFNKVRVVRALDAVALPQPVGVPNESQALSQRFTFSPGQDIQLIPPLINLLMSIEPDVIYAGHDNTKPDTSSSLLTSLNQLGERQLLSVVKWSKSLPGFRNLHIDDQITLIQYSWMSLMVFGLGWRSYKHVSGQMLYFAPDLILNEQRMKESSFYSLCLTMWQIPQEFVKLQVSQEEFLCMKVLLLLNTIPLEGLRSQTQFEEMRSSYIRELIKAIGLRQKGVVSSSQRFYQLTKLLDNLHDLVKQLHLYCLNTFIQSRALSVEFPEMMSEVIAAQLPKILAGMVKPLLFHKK
Nuclear receptor subfamily 1 group I member 2 (Homo sapiens), sequence (O75469 whole entry, looked up): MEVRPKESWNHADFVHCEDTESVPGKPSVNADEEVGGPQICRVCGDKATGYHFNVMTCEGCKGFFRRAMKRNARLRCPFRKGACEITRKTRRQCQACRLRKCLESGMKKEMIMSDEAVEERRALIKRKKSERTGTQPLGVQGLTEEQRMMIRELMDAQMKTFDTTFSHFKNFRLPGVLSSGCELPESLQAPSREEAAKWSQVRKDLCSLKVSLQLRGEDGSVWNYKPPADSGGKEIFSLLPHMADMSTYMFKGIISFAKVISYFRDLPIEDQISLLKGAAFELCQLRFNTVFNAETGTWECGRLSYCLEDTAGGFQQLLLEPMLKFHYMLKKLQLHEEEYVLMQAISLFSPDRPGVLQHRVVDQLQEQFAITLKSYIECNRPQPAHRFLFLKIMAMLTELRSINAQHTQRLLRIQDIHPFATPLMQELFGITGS

Turning to `O=C(NCC1CCCCN1)c1cc(OCC(F)(F)F)ccc1OCC(F)(F)F` (stereo not drawn), the Potency entry in assay [1], in assay [2], in [3], in [4], in [5] and in assay [6] was “inactive” each time. Further, the Potency result in assay [7], in assay [8], in assay [11], in [12], in assay [13] and in [14] was “inactive” throughout. Further, the Potency result in assay [15] was “inactive”. Also, the result in [9] was inactive. In [10], the Potency was 60 µM (active).
For the molecule `CCCCC(=O)O`, the Potency entry in [1], in assay [2], in assay [3], in assay [4], in assay [5] and in assay [6] was “inactive” each time. The Potency entry in [7], in assay [8], in assay [10], in assay [11], in [13] and in assay [14] was “inactive” each time. Further, the Potency result in assay [16], in [17] and in [15] was “inactive” throughout. Further, the outcome in assay [9] was inactive.
In the case of `CCCCCNCCCCC`, the Potency entry in assay [1], in [2], in assay [3], in [4], in assay [5] and in assay [6] was “inactive” throughout. Moreover, the Potency entry in [7], in assay [8], in assay [10], in assay [11], in assay [13] and in assay [14] was “inactive” each time. For the same molecule, the Potency entry in assay [16] and in assay [15] was “inactive” throughout. The outcome in assay [9] was inactive. Besides, the Potency in assay [17] is 36.4 µM (active).
As to `CCCCCCCCCCCC(=O)N(C)CC(=O)O`, the Potency entry in assay [1], in assay [2], in [4], in [5], in [6] and in [7] was “inactive” each time. Also, the Potency entry in [10], in assay [11], in assay [12], in [13] and in assay [14] was “inactive” throughout. The activity change, negative = cytotoxicity in [3] is 0.0198% [at 8.39 µM] (inactive). In addition, the Potency in assay [16] is 59.2 µM (active). In addition, the activation in [16] was -3.89% [at 8.39 µM] (inactive). Besides, the results for the activity change, negative = inhibition in [17] and in [15] were -25.2% [at 10.5 µM] (inactive) and 17.6% [at 10.5 µM] (inactive), respectively.
For the molecule `OC[C@H]1O[C@@H](Oc2ccc(O)cc2)[C@H](O)[C@@H](O)[C@@H]1O`, the Potency result in [1], in assay [2], in assay [3], in assay [4], in [5] and in assay [6] was “inactive” throughout. Besides, the Potency result in [7], in [8], in assay [10], in assay [11], in [13] and in [14] was “inactive” in each case. For the same molecule, the Potency entry in [16], in [17] and in assay [15] was “inactive” in each case. For the same molecule, the call in assay [9] and in assay [19] was inactive. The max activation in assay [18] is -0.143% (inactive).
Turning to `C=CC(=O)NCOCCCC`, the Potency entry in [1], in [2], in assay [3], in assay [4], in assay [5] and in [6] was “inactive” each time. Also, the Potency entry in assay [7], in assay [8], in assay [10], in assay [11], in assay [13] and in assay [14] was “inactive” each time. Besides, in assay [16], the Potency result is “inactive”. Also, the call in assay [9] was inactive. Further, the Potency in [17] was 16.4 µM (active) and inactive; in [15], 46.2 µM (active).
In the case of `CN=C(NC#N)NCCSCc1nc[nH]c1C`, the Potency result in assay [1], in assay [2], in [3], in assay [4], in assay [5] and in assay [6] was “inactive” in each case. For the same molecule, the Potency result in assay [7], in [8], in assay [10], in assay [11], in assay [12] and in [13] was “inactive” each time. Moreover, in assay [14], the Potency entry is “inactive”. In addition, in [9], the molecule was classed as inactive. Further, the Potency is 31.4 µM (active) and 15.5 µM (active) in assay [17]; 22.2 µM (active) and 34.7 µM (active) in [15].
Consider `Cc1cccc(C)c1[N+](=O)[O-]`, for which the Potency entry in [1], in assay [2], in assay [3], in assay [4], in assay [5] and in assay [6] was “inactive” each time. For the same molecule, the Potency entry in [7], in assay [8], in assay [10], in [11], in assay [13] and in [14] was “inactive” in each case. Also, the Potency entry in assay [16] and in [17] was “inactive” throughout. Besides, the molecule was called inactive in [9].
